PubChem BioAssay AID1497 (Sanford-Burnham Center for Chemical Genomics, 2009)
Hit rate of the full screen: of about 93,000 compounds, about 500 (0.54%) were called active. This is one part of a sample in which actives are shown more often than they occur. Unmarked numbers belong to inactive results.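 Rule for the calls: active = primary inhibition of 50% or more at 10 µM, then 40% or more on retest; inactive = the rest.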

The compounds below were run against Integrin beta-2 (Homo sapiens) + Integrin alpha-M (Homo sapiens) (UniProt P05107+P11215) (assay: inhibitors of CD11b/CD18 adhesion to fibrinogen, primary screen, K562 cells, luminescence (AID 1497)). Settings: ATPlite luminescence, at 10 µM, hits give high values, Mn2+ added to activate the integrin.
Integrin beta-2 (Homo sapiens) + Integrin alpha-M (Homo sapiens), sequence (P05107 whole entry, looked up, other chains not shown): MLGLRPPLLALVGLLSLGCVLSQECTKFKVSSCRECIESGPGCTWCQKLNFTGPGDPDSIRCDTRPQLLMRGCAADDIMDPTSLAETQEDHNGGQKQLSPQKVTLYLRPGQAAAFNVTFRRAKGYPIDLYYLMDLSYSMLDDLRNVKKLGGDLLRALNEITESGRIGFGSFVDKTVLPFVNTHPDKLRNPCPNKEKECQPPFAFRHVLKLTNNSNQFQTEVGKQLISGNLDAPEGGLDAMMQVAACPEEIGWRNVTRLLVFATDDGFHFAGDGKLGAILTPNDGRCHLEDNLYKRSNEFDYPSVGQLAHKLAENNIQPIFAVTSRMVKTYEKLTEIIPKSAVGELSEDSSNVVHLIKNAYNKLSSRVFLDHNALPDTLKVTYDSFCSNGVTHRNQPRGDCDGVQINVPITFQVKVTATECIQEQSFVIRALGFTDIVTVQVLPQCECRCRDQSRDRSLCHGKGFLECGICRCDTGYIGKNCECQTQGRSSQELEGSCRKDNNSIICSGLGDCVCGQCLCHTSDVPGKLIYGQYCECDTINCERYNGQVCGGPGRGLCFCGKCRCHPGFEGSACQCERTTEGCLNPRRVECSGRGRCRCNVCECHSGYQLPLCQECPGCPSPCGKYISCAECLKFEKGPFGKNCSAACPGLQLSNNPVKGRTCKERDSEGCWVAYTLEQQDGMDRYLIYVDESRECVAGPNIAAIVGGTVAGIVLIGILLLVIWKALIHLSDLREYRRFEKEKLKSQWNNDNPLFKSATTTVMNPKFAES

Row | Compound | inhibition
1 | CC1(c2cccc([N+](=O)[O-])c2)CC(C)(C)N(C(=O)c2ccccc2)c2ccccc21 (stereo not given) | 12.3%
2 | Cc1nc(C)c(-c2csc(NCCc3ccccc3)n2)s1 | 89.8% (active)
3 | Nc1nnc(SCC(=O)Nc2ccc3nc(SCC(=O)Nc4ccccc4)sc3c2)s1 | 74%
4 | COc1ccccc1N=Cc1c(O)c2ccccc2oc1=O | 6%
5 | CC(C)[C@H](NC(=O)c1ccc(F)cc1)C(=O)OCC(=O)NC(=O)c1cccn1C | -23.1%
6 | COC(=O)N/N=C/c1ccc(-c2ccc(Cl)c(Cl)c2)o1 | 9.8%
7 | CCCc1ccc(-c2c(C)sc(NC(=O)c3ccnn3C)c2C#N)cc1 | 62.4% (active)
8 | Cc1c(Cl)cccc1NC(=O)CC1SC(=NCC2CCCO2)NC1=O (stereo not given) | 12.8%
9 | Cc1ccc(CSCC(N)C(=O)O)cc1 (stereo not given) | -2%
10 | COC(=O)c1cc(Cl)c(NC(=O)c2ccco2)cc1OC | -6%
11 | COc1cc2c3c(c1)/C(=C1/SC(=S)NC1=O)C(=O)N3C(C)(C)C=C2C | 92.6%
12 | Cc1cc(C)c(NC(=S)N2CCCC2C(=O)O)c(C)c1 (stereo not given) | -8.3%
13 | O=c1oc2cc(O)ccc2cc1-c1ccc(F)cc1 | -2.5%
14 | CCc1c(C)sc(NC(=O)/C=C/c2ccc3c(c2)OCO3)c1C(=O)OC | -6.4%
15 | CC(C)NC(=S)N1CCN(C(c2ccccc2)c2ccccc2)CC1 | -11.6%
16 | COC(=O)C(NC(=O)c1ccc(OC)cc1)(Nc1ncc(S(=O)(=O)c2ccc([N+](=O)[O-])cc2)s1)C(F)(F)F (stereo not given) | 47.7%
17 | C=CCNC(=S)NNC(=O)COc1c(Cl)cc(Cl)cc1Cl | -6.9%
18 | CCCCC1N2CC3([N+](=O)[O-])CN1CC([N+](=O)[O-])(C2)C3(C)C (stereo not given) | -3.2%
19 | Cc1c(NS(=O)(=O)c2ccc(NC3CCCC3)c([N+](=O)[O-])c2)c(=O)n(-c2ccccc2)n1C | 1%
20 | COCCn1c(=NC(=O)c2ccccc2[N+](=O)[O-])sc2cc(S(C)(=O)=O)ccc21 | 25.4%
21 | Cc1ccc(-c2nc(C)sc2CC(=O)OCC(=O)Nc2c(F)cccc2F)cc1 | 16.1%
22 | COc1ccc(CCNc2cc(C)nc3c(-c4ccc(Cl)cc4)c(C)nn23)cc1OC | 2.7%
23 | COC(=O)c1ccc(NC(=O)CSc2nncc3ccc(OC)c(OC)c23)cc1 | -5.7%

Row | Compound | inhibition
24 | CCOC(=O)CSC1=C(C#N)C(c2ccco2)C(C(=O)OCc2ccccc2)=C(C)N1 (stereo not given) | 34.5%
25 | CCOc1ccc(S(=O)(=O)N/N=C(\C)c2ccc(Cl)c(Cl)c2Cl)cc1 | 8.2%
26 | Cc1nc(NC(=O)c2cccc(Cl)c2)sc1-c1csc(Nc2cccc(Cl)c2)n1 | -4%
27 | Cc1[nH]c2ccccc2c1/C=N/NC(=O)CNC(=O)c1ccc2c(c1)OCO2 | -16%
28 | Cc1cccc(NC(=O)c2ccccc2NC(=O)C(C)(C)C)n1 | -2%
29 | Fc1ccc2[nH]c3c(N4CCN(Cc5ccc6c(c5)OCO6)CC4)ncnc3c2c1 | 103% (active)
30 | COc1ccc(NC(=O)CC2C(=O)OCC3CCCCN32)cc1Cl (stereo not given) | -8.3%
31 | CCc1c(C)sc(NC(=O)c2ccc(Br)o2)c1C(=O)OC | 6.5%
32 | Cc1ccc(C)c(NC(CC(=O)c2ccccc2)C(=O)OCC(=O)c2cccs2)c1 (stereo not given) | 2.1%
33 | CC(C)CNC(=O)COC(=O)c1ccccc1OCC(=O)Nc1ccc(Br)cc1 | 7.6%
34 | CC(Sc1nc2cc(Cl)ccc2s1)C(=O)Nc1ccc2c(c1)OCO2 (stereo not given) | 82.9%
35 | CCCOc1cc(C)c(S(=O)(=O)n2nnc3ccccc32)cc1C | 2.3%
36 | CCOC(=O)c1cc2ccccc2nc1C | -6.1%
37 | O=C(Cn1cnc2ccccc21)N/N=C/c1ccco1 | 10.1%
38 | CC(C)(C)n1nnnc1C(c1ccc(F)cc1)N1CCN(Cc2ccc3c(c2)OCO3)CC1 (stereo not given) | -11.6%
39 | COc1ccc(-c2csc(NC(=O)CCCc3cccs3)n2)cc1 | 6.2%
40 | CCC(C(=O)OCC(=O)Nc1c(Cl)cc(Cl)cc1Cl)c1ccccc1 (stereo not given) | 14.9%
41 | C/C(=C/C(=O)N1CCN(C)CC1)C(=O)O | -9.1%
42 | Cc1ccc(S(=O)(=O)C2C(=O)NC3(C)CC2c2ccccc2O3)cc1 (stereo not given) | 19.1%
43 | COC(=O)c1ccccc1NC(=O)c1ccccc1NS(C)(=O)=O | -14.9%
44 | N#C/C=C\Oc1ccc(Cl)cc1N | 51.7% (active)
45 | Cc1ccc(C2CC(=O)NC(SCC(=O)OCc3ccccc3)=C2C#N)o1 (stereo not given) | 29.9%
